Reference: publication PMC5540273 (PLoS ONE, 2017)

Tests used:
Settings in all cases: concentration: 1 μM, replicates: in singlicate; n = 1
[1] = system: MTOR
[2] = system: MUSK
[3] = system: MYLK2
[4] = system: MYLK4
[5] = system: MYLK
[6] = system: MYO3A
[7] = system: MYO3B
[8] = system: T1, NDR1
T1 construct: gene STK38

[9] = system: NDR2
[10] = system: NEK10
[11] = system: NEK11
[12] = system: NEK1
[13] = system: NEK2
[14] = system: NEK3
[15] = system: NEK4
[16] = system: NEK5
[17] = system: NEK6
[18] = system: NEK7
[19] = system: NEK9
[20] = system: T2, NIK
T2 construct: gene MAP3K14
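Further: KINOMEscan kinase panel screen.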

Structure (SMILES) | %Inh [1] [%] | %Inh [2] [%] | %Inh [3] [%] | %Inh [4] [%] | %Inh [5] [%] | %Inh [6] [%] | %Inh [7] [%] | %Inh [8] [%] | %Inh [9] [%] | %Inh [10] [%] | %Inh [11] [%] | %Inh [12] [%] | %Inh [13] [%] | %Inh [14] [%] | %Inh [15] [%] | %Inh [16] [%] | %Inh [17] [%] | %Inh [18] [%] | %Inh [19] [%] | %Inh [20] [%]
Cc1cc(-c2c(-c3ccc(F)cc3)ncn2CCCN2CCOCC2)nc(N)n1 [SB-222517] | 0 | 14 | 1 | 14 | 17 | 17 | 30 | 43 | 14 | 16 | 0 | 33 | 0 | 25 | 0 | 0 | 9 | 0 | 0 | 12
Nc1ncc(-c2ccc3nccc(-c4ccncc4)c3c2)cc1S(=O)(=O)N1CCCCC1 [GSK1693850] | 100 | 0 | 0 | 10 | 22 | 22 | 0 | 30 | 2 | 54 | 0 | 2 | 8 | 4 | 0 | 18 | 0 | 0 | 15 | 11
Cn1cc(-c2ccc3c(c2)CCN3C(=O)Cc2cc(F)cc(F)c2F)c2c(N)ncnc21 [GSK2634140] | 15 | 28 | 82 | 0 | 11 | 38 | 1 | 0 | 0 | 10 | 38 | 7 | 84 | 0 | 32 | 8 | 18 | 0 | 8 | 26
CCNc1nccc(-c2c(-c3ccc(F)cc3)ncn2C2CCN(C)CC2)n1 | 0 | 97.7 | 0 | 0 | 0 | 5 | 0 | 3 | 5 | 0 | 0 | 1 | 0 | 0 | 0 | 5 | 0 | 1 | 0 | 0
CC(C)c1nc(-c2cccc(NS(=O)(=O)c3c(F)cccc3F)c2)c(-c2ccnc(Nc3ccc(N4CCOCC4)nc3)n2)s1.Cl [GSK1723980] | 7 | 0 | 0 | 0 | 6 | 25 | 47 | 32 | 0 | 9 | 97.8 | 0 | 48 | 0 | 6 | 0 | 55 | 76 | 88 | 95.4
CSc1ccc(NC2=C(c3ccc(Cl)cc3)C(=O)NC2=O)cc1 [SB-317658] | 0 | 34 | 10 | 24 | 0 | 18 | 20 | 9 | 9 | 14 | 28 | 4 | 0 | 0 | 0 | 29 | 33 | 0 | 1 | 21
CNc1nccc(-c2ccc3c(N)n[nH]c3c2)n1 [GSK2206003] | 11 | 3 | 60 | 97.1 | 68 | 53 | 0 | 24 | 9 | 29 | 0 | 4 | 2 | 2 | 0 | 14 | 0 | 0 | 9 | 33
c1ccc(Oc2ccc(Nc3ccnc4cc(-c5ccc(CN6CCCCC6)o5)ccc34)cc2)nc1 [GW567143] | 2 | 24 | 0 | 0 | 0 | 0 | 14 | 0 | 0 | 1 | 0 | 0 | 0 | 0 | 25 | 0 | 0 | 0 | 2 | 6
CC(C)c1nc(-c2ccc(F)c(NS(=O)(=O)c3c(F)cccc3F)c2)c(-c2ccnc(Nc3ccc(N4CCOCC4)nc3)n2)s1 [GSK1804250] | 32 | 8 | 2 | 1 | 7 | 51 | 54 | 23 | 0 | 7 | 97.6 | 16 | 31 | 3 | 10 | 1 | 7 | 8 | 85 | 9
Cc1ccc(NC(=O)c2cccc(N3CCCCC3)c2)cc1-c1ccc(C(=O)NCC2CC2)cc1 [GSK1917008] | 14 | 1 | 9 | 9 | 17 | 0 | 12 | 0 | 0 | 0 | 0 | 27 | 16 | 11 | 23 | 12 | 0 | 13 | 35 | 68
COc1cccc2c(-c3ccncc3)c(-c3ccc(F)cc3)nn12 [GW468513] | 20 | 21 | 0 | 0 | 12 | 4 | 0 | 8 | 0 | 0 | 0 | 0 | 0 | 0 | 4 | 7 | 0 | 0 | 0 | 0
O=C(Nc1n[nH]c2nc(-c3ccccc3)ccc12)C1CC1 [SB-708999] | 0 | 13 | 86 | 11 | 30 | 25 | 0 | 0 | 13 | 0 | 36 | 0 | 0 | 2 | 5 | 49 | 24 | 0 | 7 | 18
CCn1cnc2c(NCc3ccccc3)ncnc21 [SKF-96418] | 37 | 0 | 0 | 6 | 0 | 0 | 0 | 30 | 14 | 14 | 0 | 0 | 0 | 24 | 0 | 0 | 0 | 0 | 0 | 32
Cc1ccc(-c2ccc3occ(-c4ccc(S(C)=O)cc4)c3c2)nn1 (centres unmarked) | 17 | 3 | 11 | 0 | 0 | 0 | 1 | 2 | 15 | 25 | 0 | 0 | 0 | 30 | 0 | 0 | 0 | 0 | 0 | 0
COc1cc(Nc2nccc(N3CCC(NC(=O)Nc4ccc5c(c4)OCO5)C3)n2)cc(OC)c1OC (centres unmarked) [GSK1379766] | 26 | 19 | 10 | 1 | 21 | 18 | 0 | 0 | 9 | 34 | 0 | 46 | 20 | 45 | 26 | 100 | 18 | 29 | 21 | 20
COC(=O)Nc1nc2ccc(Oc3ccc(CC(=O)Nc4cc(C(F)(F)F)ccc4F)cc3)cc2[nH]1 [GW680903] | 26 | 95.5 | 0 | 0 | 10 | 12 | 0 | 0 | 0 | 21 | 0 | 0 | 0 | 6 | 14 | 13 | 0 | 0 | 45 | 25
Cl.Cl.NC(CNC(=O)c1cc(Br)c(-c2ccnc3[nH]ccc23)s1)c1ccccc1 (centres unmarked) [GSK1322949] | 26 | 22 | 27 | 97.2 | 62 | 34 | 0 | 96.4 | 95.5 | 1 | 0 | 54 | 0 | 5 | 0 | 16 | 0 | 0 | 23 | 11
O=C1NC(=O)C(c2ccccc2Cl)=C1Nc1cccc(Cl)c1 [SB-342409] | 4 | 8 | 11 | 3 | 9 | 0 | 3 | 1 | 0 | 51 | 0 | 5 | 10 | 56 | 11 | 7 | 1 | 16 | 20 | 0
Cn1cc(-c2cnc(N)c3c(-c4ccc5c(c4)CCN5C(=O)Cc4ccccc4)csc23)cn1 [GSK2593074] | 0 | 24 | 55 | 0 | 4 | 0 | 45 | 10 | 2 | 22 | 47 | 0 | 28 | 1 | 0 | 5 | 0 | 0 | 0 | 0
